# Experimental data published in PubChem BioAssay (NCATS).
# Results filed as inconclusive are left out. A call without a number means that no potency is given here. Activity calls are given as the source filed them. Calls follow the shape of the dose curve; as a rule, active = well fitted cell-killing curve with a large enough effect; inconclusive = small, poorly fitted or top-dose-only effect, or effect the other way; inactive = no such curve, though single readings can be large or run the other way. Where a SMILES comes first, the peptide text is derived from it. [ ]: non-standard residue; d: D form. pGlu = O=C1CC[C@@H](C(=O)O)N1
# Experiment: qHTS assay to identify small molecule inhibitors of chordoma cells - UCH-1 (AID 1259355); also: nearly all actives have a fitted effect of over 55% in size
# Settings: UCH-1 chordoma viability, CellTiter-Glo, 48 h, combination, with auranofin plus four topoisomerase inhibitors; series mostly up to 46.1 µM
# Description: NIH Chemical Genomics Center [NCGC]
# Chordoma is a rare and slow growing tumor that can occur anywhere along the spine, from the base of the skull to the tailbone. Current treatment options for chordoma is surgery and radiation therapy for those who are not candidates for surgery. But chordomas tend to return in the same location or surrounding areas of the original tumor after surgery and/or radiation. Chemotherapy can slow down the progression of the tumor. As chordoma is slow growing, the general cytotoxic agents that kill fast growing cells are ineffective, and some patients have been reported to respond to molecularly targeted drugs.
# NCATS Pharmaceutical Collection (NPC) containing approximately 3000 clinically approved and investigational drugs were used to screen at 15 concentrations in a chordoma cell lines, UCH-1, to identify small molecule compounds that can inhibit chordoma cell growth.
# NCGC Assay Protocol Summary:
# Human chordoma cell line UCH-1 was dispensed at 800 per well in 4uL of culture medium into white solid bottom 1536-well plates (Corning Life Sciences, Corning, NY) using a Multidrop Combi (Thermo Scientific, Waltham, MA) dispenser. The assay plates were incubated at 37 C and 5% CO2 for an overnight, and then 23nL of compounds dissolved in DMSO and positive control were transferred using a Pintool station (Wako, San Diego, CA). Compound treatment was followed by the addition of 1uL of the combination compounds (1uM Auranofin, 500nM each of Camptothecin, Doxorubicin, Rubitecan, and Topotecan) and assay medium to each well of the assay plates using Flying Reagent Dispenser (FRD, Aurora Discovery, San Diego, CA). The assay plates were incubated at 37 C and 5% CO2 for 48hr. Then 5uL of CellTiter-Glo reagent (Promega Corporation, Madison, WI) was added to each well of the assay plates using FRD. After 30min incubation at room temperature, the luminescence signal was quantified using a ViewLux plate reader (PerkinElmer, Shelton, CT).
# Potency is read from the fitted curve at half-maximal effect.
row,Molecule,Potency
1,CC[C@H](C)[C@H](NC(=O)[C@H](Cc1ccccc1)NC(=O)[C@H](C)NC(=O)[C@H](CC(=O)O)NC(=O)[C@H](CCCCN)NC(=O)[C@H](CO)NC(=O)[C@@H]1CCCN1C(=O)[C@@H]1CCC(=O)N1)C(=O)NCC(=O)N[C@@H](CC(C)C)C(=O)N[C@@H](CCSC)C(N)=O ([pGlu]PSKDAFIGLM-NH2),inactive
2,CCOC(=O)[C@@H](N)CS,inactive
3,CC(C)CCC[C@@H](C)[C@H]1CC(=O)C2=C3CC[C@H]4C[C@@H](O)CC[C@]4(C)[C@H]3CC[C@@]21C,inactive
4,O=S(=O)(O)CCCS(=O)(=O)O,inactive
5,CC(=NCc1ccccc1)c1ccccc1O,inactive
6,C[C@H](NCCc1ccc(O)cc1)[C@H](O)c1ccc(O)cc1,inactive
7,CC(C)(C)NCC(O)CSc1nc(-c2ccc(C(N)=O)s2)cs1 (stereo not given),inactive
8,CN(C)CCC=C1c2ccccc2C(C)(C)c2ccccc21,inactive
9,CC(=O)N[C@@H]([C@@H](O)[C@H](O)[C@H](O)CO)[C@@H](O)CC(=O)C(=O)O,inactive
10,CC(O)CN(C)C (stereo not given),inactive
11,C[C@H](CCC(=O)O)[C@H]1CC[C@H]2[C@@H]3[C@H](O)C[C@@H]4C[C@H](O)CC[C@]4(C)[C@H]3C[C@H](O)[C@]12C,inactive
12,C=CC[C@@H]1/C=C(\C)C[C@H](C)C[C@H](OC)[C@H]2O[C@@](O)(C(=O)C(=O)N3CCCC[C@H]3C(=O)O[C@H](/C(C)=C/[C@@H]3CC[C@@H](O)[C@H](OC)C3)[C@H](C)[C@@H](O)CC1=O)[C@H](C)C[C@@H]2OC,inactive
13,OCC1(CO)COC(C(Cl)(Cl)Cl)OC1,inactive
14,CC(O)[C@H]1CC[C@H]2[C@@H]3CC[C@@H]4C[C@@H](O)CC[C@]4(C)[C@H]3CC[C@]12C (stereo not given in full),inactive
15,C[C@]12CCC(=O)C[C@@H]1CC[C@@H]1[C@@H]2CC[C@]2(C)C=CC[C@@H]12,inactive
16,CCCC(=O)Nc1c(I)cc(I)c(CC(CC)C(=O)O)c1I (stereo not given),inactive
17,NC(=O)OC[C@@H]1[C@H](NC(=O)/C(=N\OCC(=O)O)c2csc(N)n2)C(=O)N1S(=O)(=O)O,inactive
18,C[C@H](CCCC(C)(C)O)[C@H]1CC[C@H]2[C@@H]3CC=C4C[C@@H](O)CC[C@]4(C)[C@H]3CC[C@]12C,inactive
19,O=C(O)Cc1nn(Cc2ccc(Br)cc2F)c(=O)c2ccccc12,inactive
20,CCCCC(CC)CCC(CC(C)C)OS(=O)(=O)O (stereo not given),inactive

row,Molecule,Potency
1,CC(C)(C)c1ccc2c(S(=O)(=O)O)c(C(C)(C)C)ccc2c1,inactive
2,O=C(O)CCC/C=C\C[C@@H]1[C@@H](/C=C/[C@@H](O)COc2cccc(C(F)(F)F)c2)[C@H](O)C[C@@H]1O,inactive
3,CC[C@H](CC[C@@H](C)[C@H]1CC[C@H]2[C@@H]3CC=C4C[C@@H](O)CC[C@]4(C)[C@H]3CC[C@]12C)C(C)C,inactive
4,CC(C)(C)CC(C)(C)c1cc(Cc2cc(C(C)(C)CC(C)(C)C)cc(-n3nc4ccccc4n3)c2O)c(O)c(-n2nc3ccccc3n2)c1,inactive
5,O=C(OC[C@H]1O[C@](O)(COC(=O)c2cccnc2)[C@@H](OC(=O)c2cccnc2)[C@@H]1OC(=O)c1cccnc1)c1cccnc1,inactive
6,CN(C)c1ccc(C(=C2C=CC(=[N+](C)C)C=C2)c2c(O)c(S(=O)(=O)[O-])cc3cc(S(=O)(=O)O)ccc23)cc1,14.1 µM (active)
7,CC(C)=CCC/C(C)=C/C=C/C(C)=C/C=C/C(C)=C/C=C/C=C(C)/C=C/C=C(C)/C=C/C=C(\C)CCC=C(C)C,inactive
8,O=C(NCCNCC(O)COc1ccc(O)cc1)N1CCOCC1 (stereo not given),inactive
9,H-RKDVY-OH,inactive
10,O=C(O)CCC/C=C\C[C@@H]1[C@@H](/C=C/[C@@H](O)COc2cccc(Cl)c2)[C@H](O)C[C@@H]1O,inactive
11,CN1c2c(nc(N)[nH]c2=O)NCC1CNc1ccc(C(=O)NC(CCC(=O)O)C(=O)O)cc1 (stereo not given),inactive
12,CCCCC/C=C\C/C=C\C/C=C\CCCCC(=O)O,inactive
13,CC(C)(CO)[C@@H](O)C(=O)NCCC(=O)NCCSSCCNC(=O)CCNC(=O)[C@H](O)C(C)(C)CO,inactive
14,O=C(CCCCCCCCCCCCC1CCCC1)Nc1ccc(S(=O)(=O)c2ccc(NC(=O)CCCCCCCCCCCCC3CCCC3)cc2)cc1,inactive
15,C[C@]12CC[C@@H]3c4ccc(OC(=O)c5ccccc5)cc4CC[C@H]3[C@@H]1CC[C@@H]2O,inactive
16,O=C1[O][Bi][O]c2ccccc21,inactive
17,CC(C)CCC[C@@H](C)[C@H]1CC[C@H]2[C@@H]3CC=C4C[C@@H](O)CC[C@]4(C)[C@H]3CC[C@]12C,inactive
18,O=C(OCc1ccccc1)c1cccnc1,inactive
19,CC(=O)Oc1cccc(C(=O)O)c1OC(C)=O,inactive
20,CC1(C)C(\C=C/C=C\C=C/C=C2/N(CCCCS(=O)(=O)O)c3ccc4ccccc4c3C2(C)C)=[N+](CCCCS(=O)(=O)[O-])c2ccc3ccccc3c21,inactive
